Laboratory results reported in PubChem BioAssay AID1159580 (chemical genetic matrix, 2015).
“And” between values parts separate entries of the source, which are not always exact repeats. Equal entries are not always repeated. The campaign covered roughly 5,500 compounds. About 2,000 (36%) were called active. Not shown: some 18% with an inconclusive outcome. Rule as the data show it: active = normalized growth mostly below about 0.91 (no sharp cut-off); inconclusive = no clear call, values can overlap the other calls; inactive = mostly above about 0.92. This is one part of the list. Some compounds were tested as several samples or in several runs, with calls that do not always agree.

Test: chemical genetic growth profiling, strain panel (AID 1159580);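 also: tested at 20 µM; growth read once vehicle control cultures reached saturation at 30 °C; 1 = growth at the plate median or of vehicle wells; lower values mean less growth of the strain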
Settings: growth OD

In the case of `Cc1nc2sccn2c(=O)c1CCN1CCC(=C(c2ccc(F)cc2)c2ccc(F)cc2)CC1`, the normalized growth (S. cerevisiae deletion strains, locus YAL013W, strain DEP1, stronger effect = lower value) is reported as 0.65 (active) and 1.01 (inactive), the normalized growth (S. cerevisiae deletion strains, locus YAL040C, strain CLN3, stronger effect = lower value) is reported as 1 (inactive) and the normalized growth (S. cerevisiae deletion strains, locus YBR021W, strain FUR4, stronger effect = lower value) is reported as 0.338 (active). For the same compound, the normalized growth (S. cerevisiae deletion strains, locus YBR229C, strain ROT2, stronger effect = lower value) was 0.992 (inactive), the normalized growth (S. cerevisiae deletion strains, locus YCL029C, strain bik1, stronger effect = lower value) was 0.885 (active) and the normalized growth (S. cerevisiae deletion strains, locus YCL061C, strain MRC1 (second series), stronger effect = lower value) was 1 (inactive). For the same compound, the normalized growth (S. cerevisiae deletion strains, locus YDL035C, strain GPR1, stronger effect = lower value) was 0.536 (active), the normalized growth (S. cerevisiae deletion strains, locus YDL074C, strain BRE1, stronger effect = lower value) was 0.395 (active) and the normalized growth (S. cerevisiae deletion strains, locus YDL101C, strain DUN1, stronger effect = lower value) was 0.758 (active). The normalized growth (S. cerevisiae deletion strains, locus YDL134C, strain PPH21, stronger effect = lower value) was 0.404 (active), the normalized growth (S. cerevisiae deletion strains, locus YDL185W, strain tfp1, stronger effect = lower value) was 1.01 (inactive) and the normalized growth (S. cerevisiae deletion strains, locus YDL192W, strain arf1, stronger effect = lower value) was 0.844 (active). The normalized growth (S. cerevisiae deletion strains, locus YDR101C, strain arx1, stronger effect = lower value) was 0.945 (inactive), the normalized growth (S. cerevisiae deletion strains, locus YDR150W, strain NUM1, stronger effect = lower value) was 0.802 (active) and 0.999 (inactive) and the normalized growth (S. cerevisiae deletion strains, locus YDR162C, strain NBP2, stronger effect = lower value) was 0.0773 (active). The normalized growth (S. cerevisiae deletion strains, locus YDR318W, strain mcm21, stronger effect = lower value) was 0.865 (active), the normalized growth (S. cerevisiae deletion strains, locus YDR363W, strain ESC2, stronger effect = lower value) was 1.01 (inactive) and the normalized growth (S. cerevisiae deletion strains, locus YDR388W, stronger effect = lower value) was 0.222 (active). The normalized growth (S. cerevisiae deletion strains, locus YDR502C, strain sam2, stronger effect = lower value) was 0.832 (active), the normalized growth (S. cerevisiae deletion strains, locus YEL061C, strain CIN8, stronger effect = lower value) was 0.672 (active) and the normalized growth (S. cerevisiae deletion strains, locus YER002W, strain NOP16, stronger effect = lower value) was 1.21 [resistant] (active). For the same compound, the normalized growth (S. cerevisiae deletion strains, locus YER110C, stronger effect = lower value) was 1 (inactive), the normalized growth (S. cerevisiae deletion strains, locus YER155C, strain BEM2, stronger effect = lower value) was 0.897 (active) and the normalized growth (S. cerevisiae deletion strains, locus YER167W, strain BCK2, stronger effect = lower value) was 0.692 (active). The normalized growth (S. cerevisiae deletion strains, locus YGL078C, strain dbp3, stronger effect = lower value) was 1 (inactive), the normalized growth (S. cerevisiae deletion strains, locus YGL086W, strain mad1, stronger effect = lower value) was 0.808 (active) and the normalized growth (S. cerevisiae deletion strains, locus YGL248W, strain PDE1, stronger effect = lower value) was 0.511 (active). The normalized growth (S. cerevisiae deletion strains, locus YGR078C, strain PAC10, stronger effect = lower value) was 0.695 (active), the normalized growth (S. cerevisiae deletion strains, locus YGR135W, strain pre9, stronger effect = lower value) was 0.683 (active) and the normalized growth (S. cerevisiae deletion strains, locus YGR229C, strain SMI1, stronger effect = lower value) was 0.132 (active) and 0.945 (inactive). The normalized growth (S. cerevisiae deletion strains, locus YGR252W, strain gcn5, stronger effect = lower value) was 0.487 (active), the normalized growth (S. cerevisiae deletion strains, locus YHR030C, strain SLT2, stronger effect = lower value) was 0.65 (active) and 0.981 (inactive) and the normalized growth (S. cerevisiae deletion strains, locus YHR079C, strain IRE1 (second series), stronger effect = lower value) was 0.902 (active). The normalized growth (S. cerevisiae deletion strains, locus YHR079C, strain IRE1, stronger effect = lower value) was 0.959 (inactive), the normalized growth (S. cerevisiae deletion strains, locus YHR094C, strain hxt1, stronger effect = lower value) was 1 (inactive) and the normalized growth (S. cerevisiae deletion strains, locus YHR200W, strain rpn10, stronger effect = lower value) was 0.914 (active). The normalized growth (S. cerevisiae deletion strains, locus YIL066C, strain RNR3, stronger effect = lower value) was 0.571 (active), the normalized growth (S. cerevisiae deletion strains, locus YIL073C, strain SPO22, stronger effect = lower value) was 0.279 (active) and the normalized growth (S. cerevisiae deletion strains, locus YIL125W, strain kgd1, stronger effect = lower value) was 1 (inactive). For the same compound, the normalized growth (S. cerevisiae deletion strains, locus YIR030C, strain dcg1, stronger effect = lower value) was 0.917 (active), the normalized growth (S. cerevisiae deletion strains, locus YJL095W, strain BCK1, stronger effect = lower value) was 0.354 (active) and 0.987 (inactive) and the normalized growth (S. cerevisiae deletion strains, locus YJL134W, strain LCB3, stronger effect = lower value) was 1.01 (inactive). For the same compound, the normalized growth (S. cerevisiae deletion strains, locus YJL168C, strain set2, stronger effect = lower value) was 0.998 (inactive), the normalized growth (S. cerevisiae deletion strains, locus YJL187C, strain SWE1 (second series), stronger effect = lower value) was 0.547 (active) and the normalized growth (S. cerevisiae deletion strains, locus YJR043C, strain POL32, stronger effect = lower value) was 0.69 (active). The normalized growth (S. cerevisiae deletion strains, locus YJR066W, strain TOR1, stronger effect = lower value) was 0.965 (inactive), the normalized growth (S. cerevisiae deletion strains, locus YJR075W, strain HOC1, stronger effect = lower value) was 0.36 (active) and 0.998 (inactive) and the normalized growth (S. cerevisiae deletion strains, locus YKL009W, strain mrt4, stronger effect = lower value) was 0.967 (inactive). The normalized growth (S. cerevisiae deletion strains, locus YKL068W, stronger effect = lower value) was 0.999 (inactive), the normalized growth (S. cerevisiae deletion strains, locus YKL085W, strain MDH1 (second series), stronger effect = lower value) was 0.992 (inactive) and the normalized growth (S. cerevisiae deletion strains, locus YKL085W, strain MDH1, stronger effect = lower value) was 0.992 (inactive). For the same compound, the normalized growth (S. cerevisiae deletion strains, locus YKL190W, strain CNB1, stronger effect = lower value) was 0.604 (active), the normalized growth (S. cerevisiae deletion strains, locus YKR001C, strain vps1, stronger effect = lower value) was 0.139 (active) and the normalized growth (S. cerevisiae deletion strains, locus YLR039C, strain RIC1, stronger effect = lower value) was 0.303 (active). For the same compound, the normalized growth (S. cerevisiae deletion strains, locus YLR058C, strain SHM2, stronger effect = lower value) was 0.613 (active), the normalized growth (S. cerevisiae deletion strains, locus YLR102C, strain apc9, stronger effect = lower value) was 0.999 (inactive) and the normalized growth (S. cerevisiae deletion strains, locus YLR113W, strain HOG1, stronger effect = lower value) was 0.979 (inactive). The normalized growth (S. cerevisiae deletion strains, locus YLR262C, strain YPT6, stronger effect = lower value) was 0.289 (active), the normalized growth (S. cerevisiae deletion strains, locus YLR268W, strain sec22, stronger effect = lower value) was 0.624 (active) and the normalized growth (S. cerevisiae deletion strains, locus YLR330W, strain CHS5, stronger effect = lower value) was 0.833 (active). For the same compound, the normalized growth (S. cerevisiae deletion strains, locus YLR342W, strain FKS1 (second series), stronger effect = lower value) was 0.56 (active), the normalized growth (S. cerevisiae deletion strains, locus YLR371W, strain rom2, stronger effect = lower value) was 0.978 (inactive) and the normalized growth (S. cerevisiae deletion strains, locus YLR418C, strain cdc73, stronger effect = lower value) was 0.451 (active). The normalized growth (S. cerevisiae deletion strains, locus YML016C, strain PPZ1, stronger effect = lower value) was 0.65 (active), the normalized growth (S. cerevisiae deletion strains, locus YML032C, strain rad52, stronger effect = lower value) was 0.825 (active) and the normalized growth (S. cerevisiae deletion strains, locus YML124C, strain tub3, stronger effect = lower value) was 1 (inactive). The normalized growth (S. cerevisiae deletion strains, locus YMR078C, strain ctf18, stronger effect = lower value) was 1 (inactive), the normalized growth (S. cerevisiae deletion strains, locus YMR223W, strain ubp8, stronger effect = lower value) was 0.816 (active) and the normalized growth (S. cerevisiae deletion strains, locus YMR263W, strain SAP30, stronger effect = lower value) was 0.733 (active) and 1 (inactive). For the same compound, the normalized growth (S. cerevisiae deletion strains, locus YMR307W, strain GAS1, stronger effect = lower value) was 0.206 (active) and 1.03 (inactive), the normalized growth (S. cerevisiae deletion strains, locus YNL067W, strain RPL9B, stronger effect = lower value) was 0.72 (active) and the normalized growth (S. cerevisiae deletion strains, locus YNL128W, strain TEP1, stronger effect = lower value) was 0.637 (active) and 1.1 (inactive). The normalized growth (S. cerevisiae deletion strains, locus YNL153C, strain GIM3, stronger effect = lower value) was 0.732 (active) and 0.816 (inactive), the normalized growth (S. cerevisiae deletion strains, locus YNL175C, strain NOP13, stronger effect = lower value) was 1.28 [resistant] (active) and the normalized growth (S. cerevisiae deletion strains, locus YNL183C, strain NPR1, stronger effect = lower value) was 0.935 (inactive). For the same compound, the normalized growth (S. cerevisiae deletion strains, locus YNL197C, strain WHI3, stronger effect = lower value) was 1.19 [resistant] (active), the normalized growth (S. cerevisiae deletion strains, locus YNL233W, strain BNI4, stronger effect = lower value) was 0.573 (active) and the normalized growth (S. cerevisiae deletion strains, locus YNL250W, strain rad50, stronger effect = lower value) was 0.988 (inactive). The normalized growth (S. cerevisiae deletion strains, locus YNL271C, strain bni1, stronger effect = lower value) was 0.992 (inactive), the normalized growth (S. cerevisiae deletion strains, locus YNL298W, strain CLA4, stronger effect = lower value) was 0.999 (inactive) and the normalized growth (S. cerevisiae deletion strains, locus YNL307C, strain MCK1, stronger effect = lower value) was 0.863 (active). For the same compound, the normalized growth (S. cerevisiae deletion strains, locus YNL322C, strain KRE1, stronger effect = lower value) was 0.67 (active), the normalized growth (S. cerevisiae deletion strains, locus YNR052C, strain pop2, stronger effect = lower value) was 0.773 (active) and the normalized growth (S. cerevisiae deletion strains, locus YOL006C, strain TOP1, stronger effect = lower value) was 0.138 (active). The normalized growth (S. cerevisiae deletion strains, locus YOL012C, strain htz1) was 0.498 (inactive), the normalized growth (S. cerevisiae deletion strains, locus YOL147C, strain pex11, stronger effect = lower value) was 0.984 (inactive) and the normalized growth (S. cerevisiae deletion strains, locus YOR061W, strain CKA2, stronger effect = lower value) was 0.646 (active). For the same compound, the normalized growth (S. cerevisiae deletion strains, locus YOR069W, strain VPS5, stronger effect = lower value) was 0.861 (active), the normalized growth (S. cerevisiae deletion strains, locus YOR083W, strain WHI5 (second series), stronger effect = lower value) was 0.985 (inactive) and the normalized growth (S. cerevisiae deletion strains, locus YOR136W, strain idh2, stronger effect = lower value) was 0.94 (inactive). For the same compound, the normalized growth (S. cerevisiae deletion strains, locus YOR144C, strain elg1, stronger effect = lower value) was 1.01 (inactive), the normalized growth (S. cerevisiae deletion strains, locus YOR184W, strain ser1, stronger effect = lower value) was 0.729 (active) and the normalized growth (S. cerevisiae deletion strains, locus YOR231W, strain MKK1, stronger effect = lower value) was 0.999 (inactive). The normalized growth (S. cerevisiae deletion strains, locus YOR316C, strain cot1, stronger effect = lower value) was 0.996 (inactive), the normalized growth (S. cerevisiae deletion strains, locus YPL055C, strain LGE1, stronger effect = lower value) was 0.268 (active) and the normalized growth (S. cerevisiae deletion strains, locus YPL256C, strain CLN2, stronger effect = lower value) was 0.962 (inactive). For the same compound, the normalized growth (S. cerevisiae deletion strains, locus YPR119W, strain clb2, stronger effect = lower value) was 1.01 (inactive), the normalized growth (S. cerevisiae deletion strains, locus YPR141C, strain kar3, stronger effect = lower value) was 0.997 (inactive) and the normalized growth (S. cerevisiae deletion strains, locus YPR163C, strain tif3, stronger effect = lower value) was 0.722 (active). For the same compound, the normalized growth (S. cerevisiae deletion strains, locus YPR167C, strain met16, stronger effect = lower value) was 0.906 (active), the normalized growth (S. cerevisiae deletion strains, strain wtn01, stronger effect = lower value) was 0.776 (active) and the normalized growth (S. cerevisiae strains, strain wild type, stronger effect = lower value) was 0.592 (active).
